Results taken from ChEMBL document CHEMBL1961873, “Compounds: GSK PKIS; Assays: Nanosyn kinase panel” (2012).

Columns and labels:
[1] = biological target: Serine/threonine-protein kinase PAK 6 (Homo sapiens) (UniProt Q9NQU5); conditions: at 1 µM;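 further: values are mean percent inhibition of PAK6 kinase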
[2] = system: Tyrosine-protein kinase ABL1 (Homo sapiens), P00519 [E255K]; conditions: at 0.1 µM
[3] = system: Tyrosine-protein kinase ABL1 (Homo sapiens), P00519 [E255K]; conditions: at 1 µM
[4] = system: Tyrosine-protein kinase ABL1 (Homo sapiens), P00519 [H396P]; conditions: at 0.1 µM
[5] = system: Tyrosine-protein kinase ABL1 (Homo sapiens), P00519 [H396P]; conditions: at 1 µM
[6] = system: Tyrosine-protein kinase ABL1 (Homo sapiens), P00519 [M351T]; conditions: at 0.1 µM
[7] = system: Tyrosine-protein kinase ABL1 (Homo sapiens), P00519 [M351T]; conditions: at 1 µM
[8] = system: Tyrosine-protein kinase ABL1 (Homo sapiens), P00519 [Q252H]; conditions: at 0.1 µM
[9] = system: Tyrosine-protein kinase ABL1 (Homo sapiens), P00519 [Q252H]; conditions: at 1 µM
[10] = system: Tyrosine-protein kinase ABL1 (Homo sapiens), P00519 [T315I]; conditions: at 0.1 µM
[11] = system: Tyrosine-protein kinase ABL1 (Homo sapiens), P00519 [T315I]; conditions: at 1 µM
[12] = system: Tyrosine-protein kinase ABL1 (Homo sapiens), P00519 [Y253F]; conditions: at 0.1 µM
[13] = system: Tyrosine-protein kinase ABL1 (Homo sapiens), P00519 [Y253F]; conditions: at 1 µM
[14] = biological target: Tyrosine-protein kinase ABL1 (Homo sapiens) (UniProt P00519); conditions: at 0.1 µM
[15] = biological target: Tyrosine-protein kinase ABL1 (Homo sapiens) (UniProt P00519); conditions: at 1 µM
[16] = biological target: ALK tyrosine kinase receptor (Homo sapiens) (UniProt Q9UM73); conditions: at 0.1 µM
[17] = biological target: ALK tyrosine kinase receptor (Homo sapiens) (UniProt Q9UM73); conditions: at 1 µM
[18] = biological target: Tyrosine-protein kinase ABL2 (Homo sapiens) (UniProt P42684); conditions: at 0.1 µM
[19] = biological target: Tyrosine-protein kinase ABL2 (Homo sapiens) (UniProt P42684); conditions: at 1 µM
[20] = biological target: Tyrosine-protein kinase receptor UFO (Homo sapiens) (UniProt P30530); conditions: at 0.1 µM;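 further: values are mean percent inhibition of AXL from the GSK PKIS screen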
Tyrosine-protein kinase receptor UFO (Homo sapiens), sequence (P30530 whole entry): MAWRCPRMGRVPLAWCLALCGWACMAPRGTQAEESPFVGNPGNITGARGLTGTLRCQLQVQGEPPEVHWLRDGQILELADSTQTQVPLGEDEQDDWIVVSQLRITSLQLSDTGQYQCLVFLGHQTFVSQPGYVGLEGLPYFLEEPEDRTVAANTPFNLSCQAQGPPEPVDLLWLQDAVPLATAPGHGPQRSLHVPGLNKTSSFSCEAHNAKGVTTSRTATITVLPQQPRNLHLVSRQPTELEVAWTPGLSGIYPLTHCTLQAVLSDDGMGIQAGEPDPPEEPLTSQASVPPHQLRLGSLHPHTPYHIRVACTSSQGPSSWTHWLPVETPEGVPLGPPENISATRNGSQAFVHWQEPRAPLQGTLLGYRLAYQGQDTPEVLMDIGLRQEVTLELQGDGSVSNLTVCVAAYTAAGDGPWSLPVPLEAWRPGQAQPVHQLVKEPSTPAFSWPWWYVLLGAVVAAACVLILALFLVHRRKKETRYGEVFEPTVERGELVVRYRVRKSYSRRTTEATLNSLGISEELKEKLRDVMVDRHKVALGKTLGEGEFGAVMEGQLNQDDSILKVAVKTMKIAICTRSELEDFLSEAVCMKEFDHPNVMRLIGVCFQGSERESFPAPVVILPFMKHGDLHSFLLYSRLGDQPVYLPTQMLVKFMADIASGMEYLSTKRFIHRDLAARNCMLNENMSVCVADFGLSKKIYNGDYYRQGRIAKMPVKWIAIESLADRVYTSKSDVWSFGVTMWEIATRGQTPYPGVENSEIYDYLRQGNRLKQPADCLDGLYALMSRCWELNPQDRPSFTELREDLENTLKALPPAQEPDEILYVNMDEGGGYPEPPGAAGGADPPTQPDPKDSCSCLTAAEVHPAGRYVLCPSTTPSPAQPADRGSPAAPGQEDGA

Tyrosine-protein kinase ABL2 (Homo sapiens), sequence (P42684 whole entry): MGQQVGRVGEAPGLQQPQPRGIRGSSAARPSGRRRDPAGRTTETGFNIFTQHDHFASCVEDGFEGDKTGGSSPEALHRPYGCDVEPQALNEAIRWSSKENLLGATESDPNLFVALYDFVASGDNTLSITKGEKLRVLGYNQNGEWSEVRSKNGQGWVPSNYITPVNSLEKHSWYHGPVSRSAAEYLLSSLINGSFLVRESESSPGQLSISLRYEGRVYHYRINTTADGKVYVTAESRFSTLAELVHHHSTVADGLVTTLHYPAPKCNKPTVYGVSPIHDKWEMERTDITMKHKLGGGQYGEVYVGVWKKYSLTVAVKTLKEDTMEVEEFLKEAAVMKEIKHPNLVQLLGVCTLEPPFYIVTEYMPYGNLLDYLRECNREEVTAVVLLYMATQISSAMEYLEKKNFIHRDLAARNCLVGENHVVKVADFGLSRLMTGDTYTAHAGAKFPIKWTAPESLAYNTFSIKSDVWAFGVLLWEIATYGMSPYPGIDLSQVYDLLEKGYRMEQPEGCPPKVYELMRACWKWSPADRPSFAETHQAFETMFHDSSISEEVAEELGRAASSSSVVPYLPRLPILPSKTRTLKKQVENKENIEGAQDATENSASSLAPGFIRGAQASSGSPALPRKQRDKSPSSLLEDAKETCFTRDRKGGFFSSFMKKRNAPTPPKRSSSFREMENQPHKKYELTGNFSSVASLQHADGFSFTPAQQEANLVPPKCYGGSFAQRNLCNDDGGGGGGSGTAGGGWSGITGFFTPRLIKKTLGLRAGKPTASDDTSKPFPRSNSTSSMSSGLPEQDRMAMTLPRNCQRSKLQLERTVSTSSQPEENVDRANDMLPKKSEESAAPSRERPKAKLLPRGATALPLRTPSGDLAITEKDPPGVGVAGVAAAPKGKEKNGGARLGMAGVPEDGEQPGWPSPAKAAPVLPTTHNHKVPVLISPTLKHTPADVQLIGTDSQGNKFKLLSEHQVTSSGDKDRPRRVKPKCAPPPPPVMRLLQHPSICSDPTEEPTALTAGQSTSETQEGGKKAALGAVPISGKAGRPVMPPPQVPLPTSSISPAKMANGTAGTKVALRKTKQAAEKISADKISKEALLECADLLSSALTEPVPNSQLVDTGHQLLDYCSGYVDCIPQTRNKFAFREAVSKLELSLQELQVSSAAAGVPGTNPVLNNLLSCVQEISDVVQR
ALK tyrosine kinase receptor (Homo sapiens), sequence (Q9UM73 19-1620 limits assumed): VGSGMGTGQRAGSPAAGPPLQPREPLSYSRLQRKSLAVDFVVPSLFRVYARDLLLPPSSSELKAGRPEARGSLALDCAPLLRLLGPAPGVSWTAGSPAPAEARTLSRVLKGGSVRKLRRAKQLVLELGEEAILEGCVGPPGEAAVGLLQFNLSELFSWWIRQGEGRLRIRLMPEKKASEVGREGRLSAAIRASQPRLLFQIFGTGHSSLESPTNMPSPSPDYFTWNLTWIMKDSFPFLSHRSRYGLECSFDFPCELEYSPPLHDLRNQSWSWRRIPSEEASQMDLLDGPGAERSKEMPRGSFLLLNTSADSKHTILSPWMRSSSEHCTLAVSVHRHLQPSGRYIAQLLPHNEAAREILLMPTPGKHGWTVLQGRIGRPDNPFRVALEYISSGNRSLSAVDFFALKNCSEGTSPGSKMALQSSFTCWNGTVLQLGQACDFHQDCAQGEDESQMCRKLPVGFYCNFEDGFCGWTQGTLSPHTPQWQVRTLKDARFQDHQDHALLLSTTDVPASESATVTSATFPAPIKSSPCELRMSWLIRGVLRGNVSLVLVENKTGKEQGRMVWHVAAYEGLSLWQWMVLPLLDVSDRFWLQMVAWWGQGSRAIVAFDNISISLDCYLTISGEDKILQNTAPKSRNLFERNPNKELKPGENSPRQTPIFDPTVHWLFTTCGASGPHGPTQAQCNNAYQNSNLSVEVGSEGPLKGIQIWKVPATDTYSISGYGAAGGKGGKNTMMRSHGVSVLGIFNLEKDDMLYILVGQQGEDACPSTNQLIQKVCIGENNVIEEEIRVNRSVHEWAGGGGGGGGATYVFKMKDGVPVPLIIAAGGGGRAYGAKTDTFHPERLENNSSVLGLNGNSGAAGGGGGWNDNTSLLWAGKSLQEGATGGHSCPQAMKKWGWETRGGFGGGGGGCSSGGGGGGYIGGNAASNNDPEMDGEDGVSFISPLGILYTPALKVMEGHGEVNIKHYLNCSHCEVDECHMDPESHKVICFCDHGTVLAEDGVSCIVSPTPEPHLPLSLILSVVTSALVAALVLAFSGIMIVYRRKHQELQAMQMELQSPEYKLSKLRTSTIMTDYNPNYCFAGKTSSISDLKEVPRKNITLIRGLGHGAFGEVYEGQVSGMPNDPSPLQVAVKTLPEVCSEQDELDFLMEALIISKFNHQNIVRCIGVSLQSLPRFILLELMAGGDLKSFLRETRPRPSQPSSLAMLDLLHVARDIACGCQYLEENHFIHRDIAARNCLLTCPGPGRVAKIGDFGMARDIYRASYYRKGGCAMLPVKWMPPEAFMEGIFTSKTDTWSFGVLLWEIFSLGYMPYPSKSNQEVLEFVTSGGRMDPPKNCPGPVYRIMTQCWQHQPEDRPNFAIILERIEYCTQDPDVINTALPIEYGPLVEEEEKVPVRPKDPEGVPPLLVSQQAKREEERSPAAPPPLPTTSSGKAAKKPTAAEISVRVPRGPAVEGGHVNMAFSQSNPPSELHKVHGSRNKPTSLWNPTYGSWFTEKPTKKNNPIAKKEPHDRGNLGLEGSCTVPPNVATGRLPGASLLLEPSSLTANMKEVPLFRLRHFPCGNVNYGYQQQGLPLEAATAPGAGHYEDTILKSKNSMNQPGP
Serine/threonine-protein kinase PAK 6 (Homo sapiens), sequence (Q9NQU5 whole entry, looked up): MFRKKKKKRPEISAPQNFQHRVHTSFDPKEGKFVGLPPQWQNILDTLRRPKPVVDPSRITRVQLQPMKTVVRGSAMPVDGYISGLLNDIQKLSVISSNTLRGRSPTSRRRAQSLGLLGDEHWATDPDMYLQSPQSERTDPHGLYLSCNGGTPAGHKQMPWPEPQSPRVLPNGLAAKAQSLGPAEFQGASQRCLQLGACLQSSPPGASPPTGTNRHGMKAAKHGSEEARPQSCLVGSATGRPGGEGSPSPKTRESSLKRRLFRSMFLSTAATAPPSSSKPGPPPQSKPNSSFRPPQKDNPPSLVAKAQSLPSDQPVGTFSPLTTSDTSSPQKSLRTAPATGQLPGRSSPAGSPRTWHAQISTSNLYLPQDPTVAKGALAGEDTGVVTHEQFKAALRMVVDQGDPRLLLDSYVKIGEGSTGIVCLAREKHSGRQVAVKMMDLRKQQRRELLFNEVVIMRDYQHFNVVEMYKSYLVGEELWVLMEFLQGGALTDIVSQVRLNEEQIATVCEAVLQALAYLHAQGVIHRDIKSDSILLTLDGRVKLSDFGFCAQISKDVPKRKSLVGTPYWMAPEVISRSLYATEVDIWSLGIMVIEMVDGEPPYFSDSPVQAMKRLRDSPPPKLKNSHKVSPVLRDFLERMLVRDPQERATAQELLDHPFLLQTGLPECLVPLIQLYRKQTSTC

Structure (SMILES): CCN1CCC(CC(=O)Nc2n[nH]c3nnc(-c4cccc(F)c4F)cc23)CC1
- inhibition [1]: 0.04%
- inhibition [2]: 1.76%
- inhibition [3]: 1.65%
- inhibition [4]: 2.63%
- inhibition [5]: 4.15%
- inhibition [6]: -0.03%
- inhibition [7]: 3.11%
- inhibition [8]: 2.12%
- inhibition [9]: 3.13%
- inhibition [10]: 2.02%
- inhibition [11]: 3.8%
- inhibition [12]: 3.03%
- inhibition [13]: 2.59%
- inhibition [14]: 4%
- inhibition [15]: 4.16%
- inhibition [16]: 2.51%
- inhibition [17]: 0.86%
- inhibition [18]: 3.37%
- inhibition [19]: 3.96%
- inhibition [20]: 0.47%

Structure (SMILES): NC(=O)c1sc(-n2cnc3ccc(C(F)(F)F)cc32)cc1OCc1ccccc1Br
- inhibition [1]: -7.15%
- inhibition [2]: 3.08%
- inhibition [3]: 2.1%
- inhibition [4]: 3.37%
- inhibition [5]: 3.08%
- inhibition [6]: 1.6%
- inhibition [7]: 3.37%
- inhibition [8]: 3.06%
- inhibition [9]: 3.55%
- inhibition [10]: 1.98%
- inhibition [11]: 3.2%
- inhibition [12]: 3.65%
- inhibition [13]: 2.05%
- inhibition [14]: 2.31%
- inhibition [15]: 4.26%
- inhibition [16]: 1.39%
- inhibition [17]: 3.73%
- inhibition [18]: 1.79%
- inhibition [19]: 2.59%
- inhibition [20]: -8.18%

Structure (SMILES): COC(=O)Nc1nc2ccc(Oc3ccc(NC(=O)Nc4cccc(Cl)c4)cc3)cc2[nH]1
- inhibition [1]: -1.03%
- inhibition [2]: 3.36%
- inhibition [3]: 8.54%
- inhibition [4]: 15.3%
- inhibition [5]: 40.9%
- inhibition [6]: 37.5%
- inhibition [7]: 56.3%
- inhibition [8]: 35.7%
- inhibition [9]: 59.7%
- inhibition [10]: 23.3%
- inhibition [11]: 42.4%
- inhibition [12]: 7.43%
- inhibition [13]: 22%
- inhibition [14]: 6.59%
- inhibition [15]: 13.3%
- inhibition [16]: 1.45%
- inhibition [17]: 2.26%
- inhibition [18]: 12.3%
- inhibition [19]: 28.8%
- inhibition [20]: -5.74%

Structure (SMILES): CN(C)CCOc1ccc(-c2nc(-c3ccncc3)c(-c3ccc4c(c3)CC/C4=N\O)[nH]2)cc1
- inhibition [1]: 9.98%
- inhibition [2]: 4.28%
- inhibition [3]: 17.5%
- inhibition [4]: 8.42%
- inhibition [5]: 34.1%
- inhibition [6]: 6.36%
- inhibition [7]: 30.4%
- inhibition [8]: 10.1%
- inhibition [9]: 45.1%
- inhibition [10]: 8.51%
- inhibition [11]: 41.9%
- inhibition [12]: 10.2%
- inhibition [13]: 40.1%
- inhibition [14]: 6.41%
- inhibition [15]: 40.7%
- inhibition [16]: 2.17%
- inhibition [17]: 8.67%
- inhibition [18]: 4.57%
- inhibition [19]: 19.4%
- inhibition [20]: -2.86%

Structure (SMILES): FC(F)(F)c1cccc(-c2nn3ncccc3c2-c2ccnc(Nc3ccc4c(c3)OCCO4)n2)c1
- inhibition [1]: -1.75%
- inhibition [2]: 3.04%
- inhibition [3]: 9.11%
- inhibition [4]: 6.97%
- inhibition [5]: 36.6%
- inhibition [6]: 10.1%
- inhibition [7]: 50%
- inhibition [8]: 9.57%
- inhibition [9]: 45.2%
- inhibition [10]: 10.1%
- inhibition [11]: 32.5%
- inhibition [12]: 5.94%
- inhibition [13]: 30.6%
- inhibition [14]: 3.95%
- inhibition [15]: 30.4%
- inhibition [16]: 2.44%
- inhibition [17]: 3.89%
- inhibition [18]: 4.21%
- inhibition [19]: 32.1%
- inhibition [20]: -5.2%

Structure (SMILES): COc1cc(/C=N/Nc2ncnc3[nH]ncc23)ccc1O
- inhibition [1]: 4.44%
- inhibition [2]: 36.5%
- inhibition [3]: 83.4%
- inhibition [4]: 45.9%
- inhibition [5]: 87.6%
- inhibition [6]: 42.9%
- inhibition [7]: 87.9%
- inhibition [8]: 47.9%
- inhibition [9]: 88.3%
- inhibition [10]: 8.14%
- inhibition [11]: 47.4%
- inhibition [12]: 52.5%
- inhibition [13]: 87.3%
- inhibition [14]: 35.1%
- inhibition [15]: 78.9%
- inhibition [16]: 1.72%
- inhibition [17]: 8.84%
- inhibition [18]: 15.6%
- inhibition [19]: 65.7%
- inhibition [20]: -3.29%

Structure (SMILES): CN1CCC(n2cnc(-c3ccc(F)cc3)c2-c2ccnc(N)n2)CC1
- inhibition [1]: -6%
- inhibition [2]: 3.04%
- inhibition [3]: 7%
- inhibition [4]: 2.82%
- inhibition [5]: 11.9%
- inhibition [6]: -0.15%
- inhibition [7]: 7.75%
- inhibition [8]: 2.65%
- inhibition [9]: 6.83%
- inhibition [10]: 1.94%
- inhibition [11]: 5.74%
- inhibition [12]: 1.88%
- inhibition [13]: 8.15%
- inhibition [14]: 2.31%
- inhibition [15]: 8.97%
- inhibition [16]: 1.26%
- inhibition [17]: 4.21%
- inhibition [18]: 2.89%
- inhibition [19]: 7.64%
- inhibition [20]: -3.77%

Structure (SMILES): CS(=O)(=O)CCNCc1coc(-c2ccc3ncnc(Nc4ccc(OCc5ccccc5)cc4)c3c2)c1
- inhibition [1]: -4.66%
- inhibition [2]: 1.64%
- inhibition [3]: 0.28%
- inhibition [4]: 4.11%
- inhibition [5]: 4.46%
- inhibition [6]: 1.21%
- inhibition [7]: 1.86%
- inhibition [8]: 2.14%
- inhibition [9]: 4.18%
- inhibition [10]: 1.94%
- inhibition [11]: 4.02%
- inhibition [12]: 3.03%
- inhibition [13]: 2.89%
- inhibition [14]: 4.85%
- inhibition [15]: 7.39%
- inhibition [16]: 2.87%
- inhibition [17]: 9.68%
- inhibition [18]: 3.06%
- inhibition [19]: 4.08%
- inhibition [20]: -2.71%

Structure (SMILES): c1cc(-c2cnn3nc(N4CCOCC4)ccc23)nc(NC2CC2)n1
- inhibition [1]: 6.8%
- inhibition [2]: 2.12%
- inhibition [3]: 3.25%
- inhibition [4]: 3.02%
- inhibition [5]: 5.18%
- inhibition [6]: 3.02%
- inhibition [7]: 4.81%
- inhibition [8]: 2.61%
- inhibition [9]: 6.62%
- inhibition [10]: 2.17%
- inhibition [11]: 2.55%
- inhibition [12]: 3.63%
- inhibition [13]: 6.41%
- inhibition [14]: 3.71%
- inhibition [15]: 13.7%
- inhibition [16]: 2.05%
- inhibition [17]: 9.86%
- inhibition [18]: 3.73%
- inhibition [19]: 9.11%
- inhibition [20]: -3.58%

Structure (SMILES): CCN(CC)S(=O)(=O)c1ccc(OC)c(Nc2ncc(-c3ccccc3)o2)c1
- inhibition [1]: 4.66%
- inhibition [2]: 1.69%
- inhibition [3]: 28.2%
- inhibition [4]: 4.61%
- inhibition [5]: 32.8%
- inhibition [6]: 6.41%
- inhibition [7]: 38.4%
- inhibition [8]: 5.31%
- inhibition [9]: 38.5%
- inhibition [10]: 1.63%
- inhibition [11]: 8.65%
- inhibition [12]: 9.09%
- inhibition [13]: 41.8%
- inhibition [14]: 3.01%
- inhibition [15]: 28.1%
- inhibition [16]: 0.5%
- inhibition [17]: 4.19%
- inhibition [18]: 6.09%
- inhibition [19]: 36.6%
- inhibition [20]: 0.5%

Structure (SMILES): CCNC(=O)O[C@H]1CN[C@H](C#Cc2cc3ncnc(Nc4ccc(OCc5cccc(F)c5)c(Cl)c4)c3s2)C1
- inhibition [1]: 4.55%
- inhibition [2]: 4.1%
- inhibition [3]: 2.82%
- inhibition [4]: 3.17%
- inhibition [5]: 2.6%
- inhibition [6]: 2.39%
- inhibition [7]: 0.66%
- inhibition [8]: 2.61%
- inhibition [9]: 2.16%
- inhibition [10]: 1.66%
- inhibition [11]: 1.84%
- inhibition [12]: 3.4%
- inhibition [13]: 1.32%
- inhibition [14]: 3.63%
- inhibition [15]: 4.84%
- inhibition [16]: 1.85%
- inhibition [17]: 4.55%
- inhibition [18]: 3.5%
- inhibition [19]: 5.21%
- inhibition [20]: -3.44%

Structure (SMILES): O=S(=O)(CCNCc1ccc(-c2ccc3ncnc(Nc4ccc(OCc5cccc(F)c5)c(Cl)c4)c3c2)o1)c1ccccc1
- inhibition [1]: 0.68%
- inhibition [2]: 3.29%
- inhibition [3]: 4.49%
- inhibition [4]: 5.17%
- inhibition [5]: 6.8%
- inhibition [6]: 1.27%
- inhibition [7]: 2.88%
- inhibition [8]: 5.71%
- inhibition [9]: 6.36%
- inhibition [10]: 2.35%
- inhibition [11]: 3.4%
- inhibition [12]: 5.4%
- inhibition [13]: 6.85%
- inhibition [14]: 5.27%
- inhibition [15]: 10.1%
- inhibition [16]: 4.32%
- inhibition [17]: 6.67%
- inhibition [18]: 4.64%
- inhibition [19]: 8.2%
- inhibition [20]: -7.43%

Structure (SMILES): CS(=O)(=O)CCNCc1ccc(-c2ccc3ncnc(Nc4ccc(OCc5ccccc5)c(C(F)(F)F)c4)c3c2)o1
- inhibition [1]: -6.97%
- inhibition [2]: 3.5%
- inhibition [3]: 2.71%
- inhibition [4]: 4.04%
- inhibition [5]: 4.48%
- inhibition [6]: 0.91%
- inhibition [7]: 0.91%
- inhibition [8]: 2.84%
- inhibition [9]: 2.08%
- inhibition [10]: 2.59%
- inhibition [11]: 2.46%
- inhibition [12]: 4.02%
- inhibition [13]: 3.49%
- inhibition [14]: 5.33%
- inhibition [15]: 5.35%
- inhibition [16]: 4.27%
- inhibition [17]: 4.07%
- inhibition [18]: 4.59%
- inhibition [19]: 4.76%
- inhibition [20]: -6%

Structure (SMILES): CC(C)COC(=O)c1ccc2c(c1)/C(=C/Nc1ccc(S(N)(=O)=O)cc1)C(=O)N2
- inhibition [1]: 0.35%
- inhibition [2]: 1.63%
- inhibition [3]: 21.7%
- inhibition [4]: 4.36%
- inhibition [5]: 26.6%
- inhibition [6]: 4.24%
- inhibition [7]: 33.2%
- inhibition [8]: 3.65%
- inhibition [9]: 28.9%
- inhibition [10]: 5.23%
- inhibition [11]: 43.4%
- inhibition [12]: 4.12%
- inhibition [13]: 28.8%
- inhibition [14]: 1.58%
- inhibition [15]: 36.3%
- inhibition [16]: -0.71%
- inhibition [17]: 4.93%
- inhibition [18]: 3.59%
- inhibition [19]: 20.4%
- inhibition [20]: 1.97%
